Screening results: PubChem BioAssay, National Center for Advancing Translational Sciences (NCATS)
A selection: hits, their analogues and other compounds. The true share with any hit is near 22%.
CHX counter-1 – affects cycloheximide protein synthesis inhibition readout, counter-screen. cell reporter, cycloheximide protein synthesis inhibition counterscreen. max response, %. actives 12% (n = 300,000); in the data active means max response mostly above about 13%, no sharp cut-off; inactive means mostly below about 14%; further: read at 38.3 µM for the half of the compounds with a filed dose
LmPK inh – LmPK (Leishmania mexicana) enzyme inhibition; actives 0.37% (n = 290,000); purified LmPK, Kinase-Glo ATP luminescence, 1 h; Q27686; AID 1721; Potency, µM (doses to about 57.5 µM), usual class: inhibitors
Target sequence (Q27686 whole entry, looked up): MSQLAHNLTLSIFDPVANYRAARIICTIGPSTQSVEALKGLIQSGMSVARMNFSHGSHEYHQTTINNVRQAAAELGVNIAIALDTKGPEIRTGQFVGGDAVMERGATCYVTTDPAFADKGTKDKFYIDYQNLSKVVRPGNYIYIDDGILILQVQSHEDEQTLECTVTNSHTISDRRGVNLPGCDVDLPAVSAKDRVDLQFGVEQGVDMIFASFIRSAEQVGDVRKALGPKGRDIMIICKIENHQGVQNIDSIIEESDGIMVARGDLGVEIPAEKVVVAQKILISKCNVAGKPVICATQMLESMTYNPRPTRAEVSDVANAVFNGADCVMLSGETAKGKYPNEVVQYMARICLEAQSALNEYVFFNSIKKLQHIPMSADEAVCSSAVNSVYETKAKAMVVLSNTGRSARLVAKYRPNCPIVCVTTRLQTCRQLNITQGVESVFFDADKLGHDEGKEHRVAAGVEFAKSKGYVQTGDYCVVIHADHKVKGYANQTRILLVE
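Purified LmPK (0.1 nM) converted ADP (0.1 mM) to ATP with PEP (0.5 mM) in imidazole buffer pH 7.2 with KCl and MgCl2, 1 h at room temperature. ATP was read by Kinase-Glo luminescence; data normalized to uninhibited and no-enzyme controls.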
Pf growth 48h – P. falciparum growth inhibition at 48 hours (one generation); AID 504832; P. falciparum luciferase growth in erythrocytes, 48 h; actives 5.9% (n = 310,000); Potency, µM (doses to about 28.7 µM), hits mostly inhibitors
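Luminescence readout; reporter = integrated firefly luciferase in P. falciparum. RBC culture at 2% hematocrit, 0.1% parasitemia final, 37 C/5% CO2; decreased signal taken as growth inhibition.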
Pf growth 96h – P. falciparum growth inhibition at 96 hours; actives 6.9% (n = 320,000); AID 504834; Potency, µM (highest dose often 28.7 µM), most hits filed as inhibitors; P. falciparum luciferase reporter growth, 96 h
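Cell-based qHTS: luciferase-tagged P. falciparum in erythrocytes (2% hematocrit, 0.05% parasitemia final) incubated with compounds for 96 hours, 37 C, 5% CO2; luciferase detection reagent then added and luminescence measured.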
Shiga toxin inh – inhibitors of Shiga toxin in Vero cells. Vero cells, Shiga toxin protein synthesis inhibition reporter. inhibition, % at 38.7 µM. actives 9.2% (n = 290,000). AID 2315; in the data active means inhibition mostly above about 28%, no sharp cut-off; inactive means mostly below about 43%
CHX counter-2 – protein synthesis counter-screen activity for Shiga toxin hits; Potency, µM (highest dose often 38.3 µM), usual class: activators; shares compounds with Shiga toxin inh; actives 3% (n = 510); Cycloheximide counterscreen, protein synthesis reporter, Shiga toxin assay; AID 2318; calls by dose curve
A number is an active result; . = inactive; ? = inconclusive; / = no result given; ! = not active in a repeat; [ ] = remark or other dose. Unless noted, the call rests on the fitted dose curve; in most records, active means well fitted inhibition curve with a large enough effect; inconclusive means small, poorly fitted or top-dose-only effect, or another doubt; inactive means no such curve, though single readings can be large or run the other way.

SMILES | CHX counter-1 | LmPK inh | Pf growth 48h | Pf growth 96h | Shiga toxin inh | CHX counter-2
COc1ccccc1CNC(=O)COC(=O)c1ccc(C)c(S(=O)(=O)N2CCOCC2)c1 | / | / | . | . | / | /
O=C(NCCc1csc(-c2cccnc2)n1)c1ccc(Cl)cc1 | . | . | . | ? | 21 | ?
O=C(CSc1nnc(-c2ccccn2)o1)Nc1ccccc1C(F)(F)F | . | . | . | . | 63 | .
CC(=O)c1cccc(NC(=O)c2ccc(NC(=O)CCS(=O)(=O)c3cccs3)cc2)c1 | . | . | ? | . | 33 | .
COC(c1ccccc1)c1nnc(CCC(=O)N(C)CCc2ccccc2)o1 (stereo not drawn) | . | . | . | . | . | /
COc1ccc(N=Nc2nc(-c3ccccc3)c(-c3ccccc3)[nH]2)cc1 | . | . | ? | ? | . | /
Cc1c(C(=O)Nc2ccc(-c3nnc4n3CCCCC4)cc2)oc2ccc(Br)cc12 | . | . | . | . | 14 | ?
CC1Cc2ccccc2N1Cc1cc(=O)n2ccsc2n1 (stereo not drawn) | . | . | ? | 13µM | 25 | .
CNc1ccc(/C=C(\CCC(=O)O)c2nc3ccccc3s2)cc1[N+](=O)[O-] | . | . | . | ? | 65 | .
Cc1c(NC(=O)Nc2ccc(C#N)cc2)c(=O)n(-c2ccccc2)n1C | . | . | .[0.00184 µM] | ? | . | /
CCN1C(=O)/C(=C/c2ccc(OC)c(OC)c2)N=C1SCC(=O)NCc1ccco1 | . | . | . | . | 26 | .
COc1ccc(N/C=C(\C#N)c2nc3ccccc3n2C)c(OC)c1 | . | . | ? | . | 81 | ?
CCOc1ccccc1NC(=O)CSc1nnc(NC(=O)c2ccco2)s1 | . | . | . | . | . | /
COc1ccccc1NC(=O)Cn1cc(C(=O)c2ccco2)c2ccccc21 | . | . | ? | . | 60 | .
CCc1ccccc1N(CC(=O)NC(C)c1ccccc1)S(C)(=O)=O (stereo not drawn) | . | . | . | . | / | /
Cc1nc(N2CCN(C(=O)c3ccco3)CC2)nc2c1C(=O)CCC2 | . | . | . | ? | 36 | ?
O=C(/C=C/c1cccs1)Nc1ccc(S(=O)(=O)Nc2ncccn2)cc1 | . | . | . | . | . | /
COc1ccc(/C=C(\NC(=O)c2ccc(OC)cc2)C(=O)Nc2ccccc2C(=O)O)cc1 | . | . | . | . | . | /
Cc1ccc(-c2csc(NC(=O)c3ccc(C)o3)n2)cc1 | . | . | . | . | 71 | .
O=c1c2ccccc2sc2nc(C3CCCCC3)n(Cc3ccco3)c(=O)c12 | . | . | 1.7µM | 6.6µM | 24 | .
COc1cc(O)c2c(c1)oc(=O)c1c3cc(O)c(O)cc3oc21 | 21! | / | / | / | 33 | .
CCOC(=O)CCC(=O)Nc1ccc([N+](=O)[O-])cc1C | . | . | . | . | . | /
COc1ccccc1NC(=O)CSc1nnc(-c2ccco2)n1Cc1ccco1 | . | . | . | ? | 63 | .
O=C(NCCN1CCOCC1)C(=O)NCC1OCCN1S(=O)(=O)c1ccccc1 (stereo not drawn) | . | . | . | ? | 12 | .
c1ccc2c(c1)ncn2CCOCCOCCn1cnc2ccccc21 | . | . | ? | . | . | /
SMILES | CHX counter-1 | LmPK inh | Pf growth 48h | Pf growth 96h | Shiga toxin inh | CHX counter-2
CSc1nc2cc3c(cc2n1C(=O)c1ccc(C)cc1)OCCO3 | . | . | . | . | 80 | ?
CC(=O)NC1[C@H]([C@H](O)[C@H](O)CO)OC(C(=O)O)=C[C@H]1N=C(N)N (stereo partly drawn) | / | / | . | . | / | /
Cc1noc(C)c1S(=O)(=O)Nc1cccc(CO)c1 | . | . | . | . | 45 | .
CCn1c(C)cc(/C=C2/SC(=S)NC2=O)c1C | . | . | . | . | . | /
COc1ccc(NC(=O)c2ccco2)cc1NC(=O)c1cccc(F)c1 | . | . | . | ? | . | /
CC1=NN(c2ccccc2)C(=O)/C1=C/C=C/C=C/N(C)C | . | . | . | . | . | /
CCOc1cc(S(=O)(=O)N2CCN(Cc3ccccc3)CC2)ccc1Br | . | . | . | . | 136 | .
COc1ccc([C@@H]2[C@@H]3C(=O)N(C(C)(C)C)C(=O)[C@@H]3[C@]3(C)C(=O)N(c4cccc(Br)c4)C(=O)N23)cc1 | . | . | ? | ? | . | /
CCN1CCN(C(=O)c2ccc3c(=O)n(CCC4=CCCCC4)c(=O)[nH]c3c2)CC1 | . | . | ? | . | 29 | ?
CN(CC(=O)Nc1ccc(F)c(F)c1F)C(=O)CN1C(=O)C2CCCCC2C1=O (stereo not drawn) | . | . | . | . | . | /
COc1ccc(OC)c(C(=O)NC(CC(N)=O)c2ccc(NCc3ccccn3)c([N+](=O)[O-])c2)c1 (stereo not drawn) | . | . | . | ? | . | /
COC(=O)[C@@]1(Cc2ccc(F)cc2)[C@H]2c3cc(C(=O)N4CCCC4)n(CCc4ccc(O)c(O)c4)c3C[C@H]2CN1C(=O)c1ccccc1 | . | . | ? | 5.9µM | 53 | .
O=C(NC1CCCC1)C(c1ccncc1)N(C(=O)c1csnn1)c1ccc(F)cc1 (stereo not drawn) | . | . | . | . | . | /
COc1ccccc1NC(=O)c1ccc(NC(=O)c2ccco2)cc1 | . | . | ? | . | 43 | .
Cc1ccsc1C(=O)N1CCc2ccccc2C1 | . | . | . | . | 36 | ?
Cc1cccc(OCC(=O)NCC(c2cccs2)N2CCOCC2)c1 (stereo not drawn) | / | / | . | . | / | /
COc1ccc(C2=CC(=O)CC(C)(C)C2)cc1 | / | / | . | . | / | /
O=C(NCC1CCCO1)Nc1ccc2c(c1)OCO2 (stereo not drawn) | . | . | . | ? | 43 | ?
CN1CCN(c2nc3c(c(=O)[nH]c(=O)n3C)n2Cc2ccc(Cl)cc2)CC1 | . | . | ? | ? | . | /
COc1ccc(C2=CSC3=NCCN23)cc1 | . | . | . | . | . | /
O=C1Cc2cc([N+](=O)[O-])ccc2N1c1c(Cl)cccc1Cl | . | . | 4.7µM | . | 64 | .
Cc1ccc(C(=O)NCCNC(=O)c2ccccn2)cc1 | . | . | . | . | . | /
CCCCN(C)Cc1c(C)[nH]c2ccccc2c1=O | . | . | . | . | . | /
COc1cccc(/C=N/NC(=O)c2cc(-c3cccn3C)n[nH]2)c1O | . | . | ? | ? | . | /
Cc1onc(-c2ccccc2)c1C(=O)N1CCN(Cc2ccccc2)CC1 | . | . | . | . | . | /
SMILES | CHX counter-1 | LmPK inh | Pf growth 48h | Pf growth 96h | Shiga toxin inh | CHX counter-2
Cc1ccccc1OCCCN1C(=O)C(=O)c2cccc(C)c21 | . | . | ? | . | 28 | .
O=C(/C=C/C#Cc1cccc(NS(=O)(=O)c2ccccc2)c1)NO | . | / | / | / | 65 | .
CC(=O)c1c(C)[nH]c2ccccc2c1=O | . | . | . | . | . | /
Cc1c([C@H]2[C@@H](CC#N)C2(C)C)c2ccccc2n1C | . | . | . | . | . | /
C/C(=N\NC(=O)COc1cccc(Br)c1)c1ccc2c(c1)OCCO2 | / | / | . | . | / | /
CCCC(C)CO (stereo not drawn) | / | / | . | . | / | /
Clc1ccc(Cn2c(-c3cccnc3Cl)nc3ccccc32)c(Cl)c1 | . | . | ? | ? | . | /
COC(=O)C(O)(c1ccc(N(C)S(=O)(=O)c2ccccc2)cc1)C(F)(F)F (stereo not drawn) | . | . | . | ? | 84 | ?
